Experimental data: PubChem BioAssay (NCATS)
Results filed as inconclusive are left out. A number with no mark means an inactive call. The source made the active and inactive calls. The call rests on the fitted dose curve; in most records, active means well fitted cell-killing curve with a large enough effect; inconclusive means small, poorly fitted or top-dose-only effect, or effect the other way; inactive means flat fitted curve, though single readings scatter. Where a SMILES comes first, the peptide text is derived from it. [ ]: non-standard residue; d: D form. Ala(indol-2-yl) = N[C@@H](Cc1cc2ccccc2[nH]1)C(=O)O; Aib = CC(C)(N)C(=O)O

system: Hek293T; test: Primary qHTS to identify gynecologic anti-cancer compounds using libraries of approved drugs and bioactive compounds (AID 1345084); conditions: Gynecologic cancer cell panel viability, ATPlite luminescence, 48 h, control line for the selectivity index; series mostly up to 57.5 µM; further: nearly all actives have a fitted effect of over 55% in size
How it was run: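 Cell viability after 48 h drug treatment, ATPlite luminescence readout; five doses.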
On the % scale 0 is the no-effect control and ±100 the full control effect; potency means the concentration at half of the fitted maximal effect.

Row | SMILES | Potency | activity change, negative = cytotoxicity
1 | CCC(C)/C=C(C)/C=C/C1=CC2=C(Cl)C(=O)C(C)(OC(C)=O)C(=O)C2=CO1 (centres undefined) | inactive | –
2 | COC1CC(O[C@H]2CC[C@]3(C)C4CC[C@]5(C)[C@@H](C6=CC(=O)OC6)[C@@H](OC(C)=O)C[C@]5(O)C4CC[C@@H]3C2)OC(C)C1O (some centres undefined) | 1000 nM (active) | –
3 | C[C@H]1O[C@@H](O[C@H]2CC[C@]3(C=O)C4CC[C@]5(C)[C@@H](C6=CC(=O)OC6)CC[C@]5(O)[C@@H]4CC[C@]3(O)C2)C[C@@H](O)[C@@H]1O (some centres undefined) | 141 nM (active) | –
4 | C=C1[C@@H](C)[C@H]2[C@H](Cc3ccccc3)NC(=O)[C@]23OC(=O)/C=C/C(=O)CCC[C@@H](C)C/C=C/[C@H]3[C@@H]1O | 15800 nM (active) | –
5 | COC1CC(O[C@H]2CC[C@@]3(C)C(CCC4C3CC[C@]3(C)[C@@H](C5=CC(=O)OC5)CC[C@]43O)C2)OC(C)C1O (some centres undefined) | 141 nM (active) | –
6 | CC(C)(C)[C@]1(O)C[C@@H]2OC(=O)C[C@@]23C(=O)O[C@@H]2OC(=O)[C@@H](O)[C@]213 | inactive | –
7 | CNC(=O)c1cc(C#N)cc(C)c1NC(=O)c1cc(Br)nn1-c1ncccc1Cl | inactive | –
8 | OCc1nnc2n1-c1ccc(Cl)cc1C(c1ccccc1Cl)=NC2 | inactive | –
9 | CN[C@@H]1C[C@H]2O[C@@](C)([C@@H]1OC)n1c3ccccc3c3c4c(c5c6ccccc6n2c5c31)C(=O)NC4 | 4470 nM (active) | –
10 | COC1CC(O[C@H]2CC[C@]3(C=O)C4CC[C@]5(C)[C@@H](C6=CC(=O)OC6)CC[C@]5(O)[C@@H]4CC[C@@H]3C2)OC(C)C1O[C@@H]1O[C@H](CO)[C@@H](O[C@@H]2O[C@H](CO)[C@@H](O)[C@H](O)[C@H]2O)[C@H](O)[C@H]1O (some centres undefined) | 447 nM (active) | –
11 | CC[C@@H]1C[C@H]2CC[C@H](O2)[C@H](C)C(=O)O[C@@H](C)C[C@@H]2CC[C@@H](O2)[C@@H](C)C(=O)O[C@H](CC)C[C@H]2CC[C@H](O2)[C@H](C)C(=O)O[C@@H](C)C[C@@H]2CC[C@@H](O2)[C@@H](C)C(=O)O1 | 631 nM (active) | –
12 | CO[C@@H]1C[C@H](O[C@H]2CC[C@@]3(C)C(CCC4C3CC[C@]3(C)[C@@H](C5=CC(=O)OC5)[C@@H](OC(C)=O)CC43O)C2)O[C@H](C)[C@@H]1O[C@H]1O[C@H](CO[C@@H]2O[C@H](CO)[C@@H](O)[C@H](O)[C@H]2O)[C@@H](O)[C@H](O)[C@H]1O (some centres undefined) | 2000 nM (active) | –
13 | CO[C@H]1C[C@H](O[C@H]2CC[C@@]3(C)C(=CCC4C3CC[C@]3(C)[C@@H](C5=CC(=O)OC5)CC[C@]43O)C2)O[C@@H](C)[C@@H]1O[C@@H]1O[C@H](CO[C@@H]2O[C@H](CO)[C@@H](O)[C@H](O)[C@H]2O)[C@@H](O)[C@H](O)[C@H]1O (some centres undefined) | – | -20.2% [at 11.6 µM]
14 | C=C1[C@@H](C)[C@H]2[C@H](Cc3ccccc3)NC(=O)[C@]23[C@H](OC(C)=O)/C=C/[C@](C)(O)C(=O)[C@@H](C)C/C=C/[C@H]3[C@@H]1O | inactive | –
15 | c1cncc(OC[C@@H]2CCN2)c1 | inactive | –
16 | CC(=O)OC[C@]12C[C@H](OC(=O)CC(C)C)C(C)=C[C@H]1O[C@@H]1[C@H](O)C[C@@]2(C)[C@]12CO2 | 1000 nM (active) | –
17 | CNc1ccc2oc(C[C@H]3O[C@@]4(CC[C@H]3C)O[C@H](C(C)C(=O)c3ccc[nH]3)[C@H](C)C[C@H]4C)nc2c1C(=O)O (some centres undefined) | 8910 nM (active) | –

Row | SMILES | Potency | activity change, negative = cytotoxicity
18 | C[N@@+]1(CC2CC2)CC[C@]23c4c5ccc(O)c4O[C@H]2C(=O)CC[C@@]3(O)[C@H]1C5 | inactive | –
19 | COc1ccc2c3c([nH]c2c1)C(C=C(C)C)N1C(=O)C2CCCN2C(=O)C1C3 (centres undefined) | inactive | –
20 | CC(=O)OC[C@]12C[C@H](OC(=O)CC(C)C)C(C)=C[C@H]1O[C@@H]1[C@H](O)[C@@H](O)[C@@]2(C)[C@]12CO2 | 79.4 nM (active) | –
21 | CC(C)(NC(=O)[C@@H](N)Cc1ccc(O)cc1)C(=O)N[C@@H](Cc1cc2ccccc2[nH]1)C(=O)N[C@@H](Cc1ccccc1)C(=O)O (H-Y[Aib][Ala(indol-2-yl)]F-OH) | – | -0.36% [at 11.6 µM]
22 | CC[C@H]1C2CC3[C@@H]4N(C)c5ccccc5[C@]45C[C@@H]([C@H]2[C@H]5O)N3[C@@H]1O | inactive | –
23 | CC(=O)OC[C@]12C[C@H](OC(=O)CC(C)C)C(C)=C[C@H]1O[C@@H]1[C@H](O)[C@@H](OC(C)=O)[C@@]2(C)[C@@]12CO2 | 112 nM (active) | –
24 | C=C(CO)C(=O)O[C@H]1CC(=C)[C@@H]2C[C@H](O)C(=C)[C@@H]2[C@H]2OC(=O)C(=C)[C@@H]21 | inactive | –
25 | CC1CCCC(=O)CCC/C=C/c2cc(O)cc(O)c2C(=O)O1 (centres undefined) | inactive | –
26 | O=C(OC[C@H]1O[C@@H](Oc2ccc(O)cc2CO)[C@H](O)[C@@H](O)[C@@H]1O)c1ccccc1 | inactive | –
27 | CC[C@@]1(O)C(=O)OCc2c1cc1n(c2=O)Cc2cc3c(OC)cccc3nc2-1 | 1580 nM (active) | –
28 | CC(=O)OC[C@]12C[C@H](O)C(C)=C[C@H]1O[C@@H]1[C@H](O)[C@@H](O)[C@@]2(C)[C@]12CO2 | 1780 nM (active) | –
29 | CC[C@H]1C[C@@H]2CC[C@@H](O2)[C@@H](C)C(=O)O[C@H](CC)C[C@H]2CC[C@H](O2)[C@H](C)C(=O)O[C@@H](C)C[C@@H]2CC[C@@H](O2)[C@@H](C)C(=O)O[C@H](CC)C[C@H]2CC[C@H](O2)[C@H](C)C(=O)O1 | 355 nM (active) | –
30 | CC(=O)OC[C@]12C[C@H](O)C(C)=C[C@H]1O[C@@H]1[C@H](O)[C@@H](OC(C)=O)[C@@]2(C)[C@]12CO2 | 89.1 nM (active) | –
31 | CO[C@H]1[C@H](O)[C@H](O[C@H]2CC[C@]3(C=O)C4CC[C@]5(C)[C@H](C6=CC(=O)OC6)CC[C@]5(O)C4CC[C@@H]3C2)O[C@@H](C)[C@@H]1O (some centres undefined) | 126 nM (active) | –
32 | C[C@H]1O[C@@H](n2cnc3c(N)ncnc32)C[C@@H]1O | inactive | –
33 | CO[C@H]1[C@@H](O)[C@@H](C)O[C@@H](O[C@@H]2C=C3C(OC(C)=O)CC4(O)C(CC[C@]5(C)[C@@H](C6=CC(=O)OC6)CC[C@]45O)[C@@]3(C)CC2)[C@@H]1O (some centres undefined) | 251 nM (active) | –
34 | CN(C)c1cc2c(cc1Sc1nc3c(N)nccc3n1CCNCC(C)(C)C)OCO2 | 1260 nM (active) | –
